Experimental findings from PubChem BioAssay are described below.

Active and inactive are the calls of the source.

Assay [1] in a line: small molecules captured by biotinylated probe aFSTL3 – biochemical, small-molecule microarray, fluorescence 635/667, stem cell growth factor project, primary screen (AID 1064).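 Note: measures binding of the biotinylated anti-FSTL3 antibody to printed compounds.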 The settings on record: higher = more signal.
A short description of assay [2]: binders from COS7 lysate, DM2A8 probe, primary screen, torsin A project, cell lysate, small-molecule microarray, fluorescence 635/667 (AID 1065). As to conditions: higher = more signal, COS7 lysate expressing mutant human TOR1A.
Assay [3] in a line: small molecules captured by biotinylated probe aFGF2 – biochemical, small-molecule microarray, fluorescence 635/667, stem cell growth factor project, primary screen (AID 1067).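 Note: measures binding of biotinylated aFGF2 protein to printed compounds on slides; z-score merges feature fluorescence and signal-to-noise across triplicate slides.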 As to conditions: higher = more signal.
Assay [4] can be described thus: small molecules captured by biotinylated probe aFGF10 – biochemical, small-molecule microarray, fluorescence 635/667, stem cell growth factor project, primary screen (AID 1071).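 Note: score merges 667 nm spot intensity and signal to noise from triplicate slides.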 As to conditions: higher = more signal.
Assay [5] deals with Neurogenic locus notch homolog protein 2 (Homo sapiens) (UniProt Q04721). In words: small molecules binding Notch2 protein – biochemical, small-molecule microarray, 635 nm fluorescence, stem cell growth factors, primary screen (AID 1073). The settings on record: higher = more signal.
Neurogenic locus notch homolog protein 2 (Homo sapiens), sequence (Q04721 whole entry, looked up, canonical isoform): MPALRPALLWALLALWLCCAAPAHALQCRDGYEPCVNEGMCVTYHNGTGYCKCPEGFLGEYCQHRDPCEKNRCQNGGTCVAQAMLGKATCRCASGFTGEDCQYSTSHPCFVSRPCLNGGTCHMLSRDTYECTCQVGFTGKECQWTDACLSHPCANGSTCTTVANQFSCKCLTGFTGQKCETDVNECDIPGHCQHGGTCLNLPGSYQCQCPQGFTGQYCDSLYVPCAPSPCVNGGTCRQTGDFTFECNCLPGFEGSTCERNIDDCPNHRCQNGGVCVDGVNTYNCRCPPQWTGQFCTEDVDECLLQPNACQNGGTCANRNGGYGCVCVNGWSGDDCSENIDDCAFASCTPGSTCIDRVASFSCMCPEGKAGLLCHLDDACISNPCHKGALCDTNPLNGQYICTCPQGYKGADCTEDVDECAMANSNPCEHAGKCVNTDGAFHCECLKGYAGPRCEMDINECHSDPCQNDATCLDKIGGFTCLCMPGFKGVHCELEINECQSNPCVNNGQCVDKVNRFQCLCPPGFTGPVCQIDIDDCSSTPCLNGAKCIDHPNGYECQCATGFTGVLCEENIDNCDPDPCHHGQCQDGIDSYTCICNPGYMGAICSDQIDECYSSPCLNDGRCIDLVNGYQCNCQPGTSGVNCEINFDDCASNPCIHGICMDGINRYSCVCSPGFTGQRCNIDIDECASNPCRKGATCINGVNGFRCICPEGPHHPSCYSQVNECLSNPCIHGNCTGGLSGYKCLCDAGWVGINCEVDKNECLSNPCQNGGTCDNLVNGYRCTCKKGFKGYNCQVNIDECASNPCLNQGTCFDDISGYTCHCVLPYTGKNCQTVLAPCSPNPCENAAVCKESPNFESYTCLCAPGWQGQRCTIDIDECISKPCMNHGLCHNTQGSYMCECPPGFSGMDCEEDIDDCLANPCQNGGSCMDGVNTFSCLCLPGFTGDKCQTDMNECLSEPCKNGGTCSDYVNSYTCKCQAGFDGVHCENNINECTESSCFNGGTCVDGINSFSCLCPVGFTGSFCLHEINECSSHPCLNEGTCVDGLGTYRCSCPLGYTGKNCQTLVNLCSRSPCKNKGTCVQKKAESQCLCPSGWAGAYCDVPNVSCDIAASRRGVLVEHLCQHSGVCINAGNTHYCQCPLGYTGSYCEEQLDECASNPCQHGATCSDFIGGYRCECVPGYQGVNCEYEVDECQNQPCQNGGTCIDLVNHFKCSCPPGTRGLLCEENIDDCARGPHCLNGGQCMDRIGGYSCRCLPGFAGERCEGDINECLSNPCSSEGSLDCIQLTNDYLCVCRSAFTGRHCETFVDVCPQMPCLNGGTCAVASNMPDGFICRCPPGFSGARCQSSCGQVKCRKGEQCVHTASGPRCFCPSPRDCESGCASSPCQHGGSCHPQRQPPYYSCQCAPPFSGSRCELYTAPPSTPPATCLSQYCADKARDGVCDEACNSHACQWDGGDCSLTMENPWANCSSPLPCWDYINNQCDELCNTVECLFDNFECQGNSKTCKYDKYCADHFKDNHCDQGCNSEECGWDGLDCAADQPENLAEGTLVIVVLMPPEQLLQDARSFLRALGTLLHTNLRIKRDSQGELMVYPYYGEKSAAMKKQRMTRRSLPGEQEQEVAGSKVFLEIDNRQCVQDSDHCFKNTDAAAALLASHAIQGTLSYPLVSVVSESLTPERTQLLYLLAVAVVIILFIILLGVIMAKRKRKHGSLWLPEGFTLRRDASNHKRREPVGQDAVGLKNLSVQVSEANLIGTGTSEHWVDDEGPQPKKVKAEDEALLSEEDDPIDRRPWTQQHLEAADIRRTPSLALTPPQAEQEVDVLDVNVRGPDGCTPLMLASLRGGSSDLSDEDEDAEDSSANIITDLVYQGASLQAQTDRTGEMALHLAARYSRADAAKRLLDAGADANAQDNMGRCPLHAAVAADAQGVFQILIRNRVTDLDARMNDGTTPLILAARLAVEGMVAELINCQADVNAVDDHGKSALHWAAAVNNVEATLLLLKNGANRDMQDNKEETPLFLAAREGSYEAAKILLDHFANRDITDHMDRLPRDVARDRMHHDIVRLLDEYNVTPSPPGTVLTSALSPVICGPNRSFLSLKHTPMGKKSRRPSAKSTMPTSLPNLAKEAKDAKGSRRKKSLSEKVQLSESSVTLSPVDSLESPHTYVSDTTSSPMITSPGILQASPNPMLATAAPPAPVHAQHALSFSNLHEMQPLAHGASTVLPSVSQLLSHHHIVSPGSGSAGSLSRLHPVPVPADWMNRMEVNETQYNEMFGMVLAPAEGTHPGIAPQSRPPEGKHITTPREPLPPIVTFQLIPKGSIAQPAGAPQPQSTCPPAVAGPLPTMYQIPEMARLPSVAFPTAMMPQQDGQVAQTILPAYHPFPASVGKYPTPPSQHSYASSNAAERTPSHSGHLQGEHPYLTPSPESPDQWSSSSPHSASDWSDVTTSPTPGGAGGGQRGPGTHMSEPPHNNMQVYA
Assay [6] deals with Pro-neuregulin-1, membrane-bound isoform (Homo sapiens) (UniProt Q02297). In words: small molecules binding neuregulin-1 protein – biochemical, small-molecule microarray, fluorescence 635/667, psychiatric disease protein project, primary screen (AID 1075).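 Note: score combines 667 nm spot fluorescence with signal to noise.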 As to conditions: NRG1 binding, 635 nm fluorescence, higher = more signal.
Pro-neuregulin-1, membrane-bound isoform (Homo sapiens), sequence (Q02297 whole entry, looked up, the tested form may be a part, canonical isoform): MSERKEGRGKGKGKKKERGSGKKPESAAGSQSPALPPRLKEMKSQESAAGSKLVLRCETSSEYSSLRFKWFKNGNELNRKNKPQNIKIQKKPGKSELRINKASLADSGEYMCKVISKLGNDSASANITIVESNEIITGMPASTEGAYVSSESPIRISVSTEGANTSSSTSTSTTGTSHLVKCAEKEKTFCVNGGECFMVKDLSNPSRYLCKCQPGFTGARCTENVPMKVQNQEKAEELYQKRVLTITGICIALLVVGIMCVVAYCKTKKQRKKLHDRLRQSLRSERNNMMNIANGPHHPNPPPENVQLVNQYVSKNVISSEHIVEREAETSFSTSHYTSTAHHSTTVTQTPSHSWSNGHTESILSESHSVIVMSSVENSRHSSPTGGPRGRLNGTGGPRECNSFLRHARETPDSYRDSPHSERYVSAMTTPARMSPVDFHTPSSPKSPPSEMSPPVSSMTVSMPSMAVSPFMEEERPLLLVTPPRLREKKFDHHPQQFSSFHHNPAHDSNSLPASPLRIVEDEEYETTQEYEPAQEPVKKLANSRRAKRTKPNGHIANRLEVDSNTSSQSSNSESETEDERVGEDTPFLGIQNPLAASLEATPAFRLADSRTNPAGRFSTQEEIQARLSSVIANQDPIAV
Assay [7] concerns Neuregulin-1 EGF-like domain. In words: small molecules binding NRG1 EGF domain – biochemical, small-molecule microarray, 635 nm fluorescence, primary screen (AID 1081).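 Note: binding of the protein to compounds printed on small-molecule microarray slides.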 As to conditions: higher = more signal.
The nature of assay [8]: FRG1 expression reporter modulators in myotubes – cell-based, C2C12 myotubes, firefly/Renilla luciferase, luminescence, FRG1 inhibition for FSHD, primary screen (AID 1084). The settings on record: FRG1 promoter luciferase, higher = more signal, called active from +8 up or from −8 down.
A short description of assay [9]: small molecules captured by biotinylated probe aFST – biochemical, small-molecule microarray, fluorescence 635/667, stem cell growth factor project, primary screen (AID 1086).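 Note: score merges 667 nm fluorescence with signal-to-noise of each printed compound spot.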 The settings on record: higher = more signal.
Assay [10] is described as follows: binders of probe aHhip on microarray, primary screen, stem cell growth factor project, biochemical, small-molecule microarray, fluorescence 635/667 (AID 1087).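 Note: score merges spot fluorescence at 667nm with spot signal to noise ratio.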 As to conditions: higher = more signal.

As to `CCCNC(=O)[C@@]1(Sc2ccc(C)cc2)CC(=O)N(Cc2cc(C(F)(F)F)cc(C(F)(F)F)c2)[C@@H]1c1ccc(CO)cc1`, the composite z-score in assay [1] is 0.708; in assay [2], -0.332; in assay [3], -0.0363; in assay [4] it was 0.0551; in assay [5], -0.608; in assay [6], -0.78. Besides, the composite z-score in assay [7] was 0.791; in assay [9], -0.486; in [10], -0.236. Moreover, the z-score in [8] is 0.621 (inactive).
For the compound `COCCOC(=O)N1C(=O)[C@@]2(c3cc(C#CCC(C(=O)OC)C(=O)OC)ccc31)[C@H](C(=O)N1CCc3cc(OC)c(OC)cc3C1)[C@H]1C(=O)O[C@H](c3ccccc3)[C@H](c3ccccc3)N1[C@@H]2c1ccccc1OCCO`, the composite z-score in [1] is -0.308; in assay [2] it was 0.399; in assay [3] it was -0.0608; in [4] it was 0.375; in assay [5] it was 1.44; in assay [6] it was 0.875. The values for the composite z-score in [7], in assay [9] and in [10] were 1.22, 0.651 and -0.204, respectively. For the same compound, the z-score in assay [8] was -0.223 (inactive).
For the compound `COCCCNC(=O)[C@]1(Cc2ccccc2CN=[N+]=[N-])N=C(c2ccc(OCCCO)cc2)O[C@@H]1c1ccccc1N=[N+]=[N-]`, the composite z-score worked out at 1.19 in assay [1]; 0.694 in [2]; 0.359 in assay [3]; 0.425 in assay [4]; 1.43 in assay [5]; 0.527 in [6]. The results for the composite z-score in assay [7], in assay [9] and in [10] were 1.11, 0.762 and 0.0623, respectively. Further, the z-score in assay [8] was -0.881 (inactive).
In the case of `CCCCCN1CC=CC23O[C@@H]4/C=C\CCCOC(=O)C4[C@H]2C(=O)N(CCO)[C@@H]3C1=O` (stereo not given in full), the composite z-score in assay [1] was 0.0382; in assay [2], 0.351; in assay [3] it was -0.133; in assay [4], -0.148; in assay [5], -0.326; in assay [6], 0.913. Besides, the figures for the composite z-score in [7], in assay [9] and in [10] were 1.5, -0.345 and -0.223, respectively. Moreover, in [8], the z-score is -0.345 (inactive).
`COc1cccc(C)c1NC(=O)O[C@H]1[C@H](OC(=O)Nc2ccc3c(c2)OCO3)[C@H](OC(=O)Nc2ccc3c(c2)OCO3)[C@@H](OC)O[C@@H]1CO`: the composite z-score is 0.394 in assay [1]; 0.439 in assay [2]; 0.06 in [3]; 0.867 in [4]; 1.25 in assay [5]; 1.13 in assay [6]. Further, the composite z-score worked out at 1.35 in assay [7], 1.05 in assay [9] and 0.12 in [10]. Besides, the z-score in [8] was 3.61 (inactive).
Take `CCCCN1CC=CC23O[C@@H]4/C=C\CCCOC(=O)C4[C@H]2C(=O)N(CCCCCCO)[C@@H]3C1=O` (stereo not given in full): the composite z-score in assay [1] was 0.179; in assay [2], -0.619; in assay [3] it was -0.144; in [4], -0.785; in [5], -0.868; in [6], 2.04. For the same compound, the composite z-score in assay [7] was 1.15; in assay [9], -1.09; in assay [10], -0.0994. The z-score in assay [8] is -1.38 (inactive).
Regarding `CN1C(=O)C2C=CC(C(O)c3ccc([N+](=O)[O-])cc3)N(Nc3ccccc3)C2C1=O` (stereo not given), the composite z-score in assay [1] was -0.001; in assay [2], 0.135; in assay [3], 0.235; in [4] it was 0.889; in [5], 1.62; in [6], 1.75. Besides, the composite z-score in assay [7] is 1.16; in assay [9], 0.955; in assay [10] it was -0.156. In addition, the z-score in [8] was -0.439 (inactive).
For `C=CCC(OC(C)=O)[C@@H]1[C@@H](N(Cc2cccc3ccccc23)C(=O)c2ccc(C)cc2)c2cc(OCCCO)ccc2N1C(=O)Cc1ccc2ccccc2c1` (stereo not given in full), the composite z-score in assay [1] was 0.151; in [2], -0.124; in assay [3], 0.0348; in assay [4] it was 0.021; in assay [5], -0.0785; in assay [6] it was -0.158. Further, the composite z-score in assay [7] was -0.665; in assay [9], 0.0338; in [10] it was 0.127. Besides, in assay [8], the z-score is -2.29 (inactive).
Consider `C=C(CCCC)/C(=C/C[C@@H](OC(C)=O)c1cccc(OCCO)c1)c1cc(C(=O)OC)ccc1OC`, for which the composite z-score in assay [1] was 0.289; in assay [2], -0.0739; in assay [3], -0.14; in [4] it was 0.222; in [5], 0.0199; in [6] it was 0.361. Moreover, the composite z-score was 0.31 in [7], -0.0258 in assay [9] and -0.0618 in assay [10]. The z-score in [8] was 0.942 (inactive).
`CCOC(=O)C1=CC[C@@H](c2ccccc2)N(S(=O)(=O)c2ccc(C)cc2)[C@@H]1C#N`: the composite z-score was -0.182 in [1]; -0.0258 in [2]; 0.0056 in assay [3]; 0.388 in assay [4]; 1.25 in assay [5]; 1.11 in [6]. Besides, the values for the composite z-score in assay [7], in assay [9] and in assay [10] were 1.05, 0.158 and 0.0505, respectively. The z-score in assay [8] is -0.823 (inactive).
For the compound `CN1C2C=C(c3ccc(CO)cc3)C(C3C(=O)N(C(N)=O)C(=O)C32)C1C1CC1` (stereo not given), the composite z-score was -0.153 in [1]; 0.103 in assay [2]; -0.146 in assay [3]; -0.0401 in assay [4]; -0.161 in assay [5]; 0.0413 in [6]. For the same compound, the composite z-score in assay [7] was 0.663; in [9] it was -0.0595; in [10], -0.201. Also, the z-score in assay [8] is 0.567 (inactive).
For `COC(=O)[C@H]1N=C(c2ccc(OCCCO)cc2)O[C@H]1c1ccccc1N=[N+]=[N-]`, the composite z-score in [1] was determined as 1.6; in [2], 0.707; in assay [3] it was 0.184; in assay [4], 0.48; in assay [5], 1.01; in [6] it was 0.544. For the same compound, the composite z-score is 1.21 in [7], 1.04 in [9] and -0.0994 in assay [10]. Besides, in [8], the z-score was 4.9 (inactive).
Take `C=CC[C@H](O)c1ccc(O)c2ccccc12`: the composite z-score in assay [1] is -0.112; in assay [2] it was 0.821; in assay [3], -0.0558; in [4] it was 0.513; in assay [5], 0.61; in assay [6], 0.826. Moreover, the composite z-score in assay [7] amounted to 1.3; in assay [9], 0.193; in [10] it was 0.0749. In addition, the z-score in assay [8] was -0.0666 (inactive).
As for `C=CCNC(=O)[C@H]1[C@@H]2C(=O)O[C@@H](c3ccccc3)[C@@H](c3ccccc3)N2[C@@H](c2ccc(OCCO)cc2)[C@]12C(=O)N(C(=O)OCCOC)c1ccc(C#CCC(C(=O)OC)C(=O)OC)cc12`, the composite z-score in assay [1] turned out to be 1.55; in assay [2], 0.948; in assay [3] it was 0.18; in [4] it was 1.1; in [5] it was 0.881; in assay [6], 1.63. The composite z-score in [7] amounted to 1.19; in [9], 0.725; in assay [10] it was 1.58. For the same compound, in [8], the z-score was 0.9 (inactive).
With `C=C(C(=O)CC[C@H](OC(=O)c1ccccc1-c1ccccc1C(=O)O)c1ccc(OCCO)cc1)C(C)C`, the composite z-score is -0.525 in [1]; 0.166 in assay [2]; 0.0033 in [3]; 0.13 in [4]; 0.214 in assay [5]; 1.76 in [6]. For the same compound, the composite z-score in [7] was 1.26; in assay [9], 0.239; in assay [10], -0.0994. In [8], the z-score was 1.72 (inactive).
As to `CO[C@H]1O[C@H](CO)[C@@H](OC(=O)Nc2ccccc2)[C@@H]2OC(=O)[C@@H](Cc3ccccc3)C/C=C/C[C@H](Cc3ccccc3)C(=O)O[C@@H]12`, the composite z-score is -0.263 in [1]; 1.24 in assay [2]; -0.0737 in [3]; 0.393 in assay [4]; -0.0327 in assay [5]; 0.379 in [6]. In addition, the composite z-score was 0.324 in assay [7], 0.241 in [9] and 0.176 in assay [10]. For the same compound, the z-score in assay [8] is -0.461 (inactive).
